Results filed as inconclusive are left out. Where a call stands in place of a potency, no number is given. The source made the active and inactive calls. Calls follow the shape of the dose curve; as a rule, active = well fitted cell-killing curve with a large enough effect in the repeat runs; inconclusive = weak or mixed curves; inactive = flat fitted curve, though single readings scatter.
experiment: qHTS RealTime-Glo MT Cell Viability Assay in HepG2 cells - 16 hour (AID 1224885); conditions: RealTime-Glo luminescence; series mostly up to 76.8 µM; also: nearly all actives have a fitted effect of over 50% in size
Excerpt: U.S. Tox21 Program National Center for Advancing Translational Sciences [NCATS] NIH Chemical Genomics Center [NCGC] U.S. Environmental Protection Agency [EPA] National Institutes of Environmental Health Sciences [NIEHS] National Toxicology Program [NTP] U.S. Food and Drug Administration [FDA] Tox21 Assay Overview: Measure of cell viability is critical in the cell-base assay. Analysis of cell viability is necessary for the characterization of cell responses to cytotoxic drugs and environmental stress. A RealTime-Glo MT Cell Viability Assay to monitor cell viability in real time of continues cell culture during 40 hours of compound treatment was used to screen Tox21 10K library compounds in HepG2 cells. The RealTime-Glo MT Cell Viability Assay is a nonlytic, homogeneous, bioluminescent method to measure cell viability in real time using a simple, plate-based method. The assay involves adding NanoLuc luciferase and a cell-permeant prosubstrate to cells in culture. Viable cells reduce the proprietary prosubstrate to generate a substrate for NanoLuc luciferase. This substrate diffuses from cells into the surrounding culture medium, where it is rapidly used by the NanoLuc Enzyme to produce a luminescent signal. The signal correlates with the number of viable cells, making the assay well suited for cytotoxicity studies.
Tox21 Assay Protocol Summary: The mixture of HepG2 cell suspension and reagents were dispensed at 600cells/6 ul/well in 1536-well tissue culture treated black solid bottom plates using a Multidrop dispenser. After the assay plates were incubated at a 37 C/5% CO2 incubator for 5 hours, 23 nL of compounds dissolved in DMSO, positive and negative controls was transferred to the assay plate by a pintool work station. The plates were incubated at 37 C for 40 hours. The luminescence intensity were measured at 0h, 8h, 16h, 24h, 32h and 40h time points using ViewLux plate reader during compound treatment.
Potency is read from the fitted curve at half-maximal effect.

Row | SMILES | Potency
1 | C[C@H]1C[C@H]2[C@@H]3CCC4=CC(=O)C=C[C@]4(C)[C@@]3(Cl)[C@@H](O)C[C@]2(C)[C@@]1(O)C(=O)CO | inactive
2 | CCOCC(O)COc1ccc(NC(=O)CC[S+](C)C)cc1 (stereo not given) | inactive
3 | C=C1[C@H]2CC[C@@H]3[C@H]2C(C)(C)CCC[C@]13C | inactive
4 | CCCCc1nc2cccnc2n1Cc1ccc(-c2ccccc2-c2nnn[nH]2)cc1 | inactive
5 | Cc1oc(-c2ccccc2)nc1CCOc1cccc2c1ccn2CCC(=O)O | inactive
6 | C[Si](C)(CCCN)O[Si](C)(C)CCCN | inactive
7 | CCCCCCCN | inactive
8 | CCCCCCCCCCCCCCCCOS(=O)(=O)O | inactive
9 | CCC(C)(C)CC | inactive
10 | C=C(C)C(=O)OCC | inactive
11 | COc1cc(C(=O)OCCCN2CCCN(CCCOC(=O)c3cc(OC)c(OC)c(OC)c3)CC2)cc(OC)c1OC | inactive
12 | Cc1ccccc1S(=O)(=O)O | inactive
13 | CCCCCCCCCOS(=O)(=O)O | inactive
14 | CCCCCC[C@@H](O)C/C=C\CCCCCCCC(=O)OC | inactive
15 | O=C(CS)Nc1ccccc1 | inactive
16 | O=C1[C@H]2CCCC[C@H]2C(=O)N1CCCCN1CCN(c2nsc3ccccc23)CC1 | inactive
17 | CCCCCCCCCCCCCCOS(=O)(=O)O | inactive
18 | CCC(=O)O[C@]1(C(=O)CCl)[C@@H](C)C[C@H]2[C@@H]3CCC4=CC(=O)C=C[C@]4(C)[C@@]3(F)[C@@H](O)C[C@@]21C | inactive
19 | CCCCCCCCCCCCN1CCCCCC1=O | inactive
20 | CCCCCCCC#N | inactive

Row | SMILES | Potency
21 | CC[N+]1(CC)CCC(=C(c2ccccc2)c2ccccc2)C1C (stereo not given) | inactive
22 | CN1CCN(C(c2ccccc2)c2ccccc2)CC1 | inactive
23 | CCOc1ccc(N)c([N+](=O)[O-])c1 | inactive
24 | CC(COCCO)OCCO (stereo not given) | inactive
25 | C#CCN(C)CCCOc1ccc(Cl)cc1Cl | inactive
26 | ClCCOCCOCCCl | inactive
27 | CCOc1ccc(N=Nc2ccc(/C=C/c3ccc(N=Nc4ccc(OCC)cc4)cc3S(=O)(=O)O)c(S(=O)(=O)O)c2)cc1 | inactive
28 | COC(C)(C)CCO | inactive
29 | CCCCOC(=O)CCCCCCCC(=O)OCCCC | inactive
30 | CN(C)CCN(Cc1ccccc1)c1ccccn1 | inactive
31 | NC(=O)C(c1ccccc1)(c1ccccc1)[C@@H]1CCN(CCc2ccc3c(c2)CCO3)C1 | inactive
32 | O=S(=O)(Oc1ccc(Cl)cc1)c1ccccc1 | inactive
33 | CC(C)OC(=O)C(C)N(C(=O)c1ccccc1)c1ccc(F)c(Cl)c1 (stereo not given) | inactive
34 | COCC(C)OC(C)=O (stereo not given) | inactive
35 | COc1cc(Cl)ccc1Oc1ccc(Cl)cc1Cl | inactive
36 | Clc1ccc2c(c1)CCc1cccnc1C2=C1CCNCC1 | inactive
37 | CC(C)(C)OCC1CO1 (stereo not given) | inactive
38 | CC(C)C[C@H]1C(=O)N2CCC[C@H]2[C@]2(O)O[C@](NC(=O)[C@@H]3C=C4c5cccc6[nH]c(Br)c(c56)C[C@H]4N(C)C3)(C(C)C)C(=O)N12 | 13.2 µM (active)
39 | O=C1CCC(=O)O1 | inactive
40 | CCCCC | inactive

Reference: PubChem BioAssay (Tox21)
